From PubChem BioAssay AID1159580 (chemical genetic matrix, 2015)
Values joined by “and” are separate entries in the source; they are usually repeats but may differ in a detail not shown here. Identical values can stand only once. Hit rate of the full screen: of about 5,500 compounds, about 2,000 (36%) were called active. Another 18% or so got no clear call; they are omitted. No stated cut-off is given here; in the data, active means normalized growth mostly below about 0.91 (no sharp cut-off); inconclusive means no clear call, values can overlap the other calls; inactive means mostly above about 0.92. The list shows a part of the results.

Assay: chemical genetic growth profiling, strain panel (AID 1159580);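 further: tested at 20 µM; growth read once vehicle control cultures reached saturation at 30 °C; 1 = growth at the plate median or of vehicle wells; lower values mean less growth of the strain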
Details: S. cerevisiae deletion strains, growth OD

Measured: normalized growth

CC1O[C@@H](Oc2c(-c3ccc(O)c(O)c3)oc3cc(O)cc(O)c3c2=O)[C@H](O)[C@H](O)[C@H]1O (some centres not stated)
inactive: locus YAL013W, strain DEP1, hits give low values 1 | locus YAL021C, strain ccr4, hits give low values 1 | locus YAL026C, strain drs2, hits give low values 0.996 | locus YAL030W, strain snc1, hits give low values 0.999 | locus YBL061C, strain skt5, hits give low values 0.993 | locus YBR009C, strain hhf1, hits give low values 0.99 | locus YBR021W, strain FUR4, hits give low values 1.01 | locus YBR023C, strain chs3, hits give low values 0.995 | locus YBR171W, strain sec66, hits give low values 0.971 | locus YBR229C, strain ROT2, hits give low values 1 | locus YBR231C, strain swc5, hits give low values 0.985 | locus YBR279W, strain paf1, hits give low values 0.995 | locus YCL011C, strain gbp2, hits give low values 0.997 | locus YCL016C, strain dcc1, hits give low values 0.993 | locus YCL029C, strain bik1, hits give low values 0.978 | locus YCL061C, strain MRC1, hits give low values 0.985 | locus YCL069W, strain vba3, hits give low values 0.991 | locus YCR088W, strain abp1, hits give low values 0.985 | locus YDL005C, strain med2, hits give low values 0.979 | locus YDL035C, strain GPR1, hits give low values 1 | locus YDL040C, strain nat1, hits give low values 0.984 | locus YDL074C, strain BRE1, hits give low values 0.965 | locus YDL101C, strain DUN1, hits give low values 0.991 | locus YDL134C, strain PPH21, hits give low values 1 | locus YDL185W, strain tfp1, hits give low values 0.956 | locus YDL192W, strain arf1, hits give low values 0.985 | locus YDR001C, strain nth1, hits give low values 0.999 | locus YDR069C, strain doa4, hits give low values 0.985 | locus YDR101C, strain arx1, hits give low values 0.999 | locus YDR137W, strain rgp1, hits give low values 1.01 | locus YDR150W, strain NUM1, hits give low values 0.998 | locus YDR159W, strain sac3, hits give low values 0.97 | locus YDR162C, strain NBP2, hits give low values 1 | locus YDR195W, strain ref2 0.967 | locus YDR297W, strain sur2, hits give low values 0.987 | locus YDR318W, strain mcm21, hits give low values 0.986 | locus YDR334W, strain swr1, hits give low values 0.995 | locus YDR335W, strain msn5, hits give low values 1 | locus YDR388W, hits give low values 0.994 | locus YDR392W, strain spt3, hits give low values 0.98 | locus YDR502C, strain sam2, hits give low values 1.01 | locus YEL003W, strain gim4, hits give low values 0.994 | locus YEL037C, strain rad23, hits give low values 0.997 | locus YEL061C, strain CIN8 (second series), hits give low values 0.995 | locus YEL061C, strain CIN8, hits give low values 0.996 | locus YER015W, strain faa2, hits give low values 0.973 | locus YER016W, strain bim1, hits give low values 0.994 | locus YER110C, hits give low values 0.993 | locus YER111C, strain swi4, hits give low values 0.997 | locus YER155C, strain BEM2 (second series), hits give low values 0.982 | locus YER155C, strain BEM2, hits give low values 0.995 | locus YER167W, strain BCK2, hits give low values 0.999 | locus YFR010W, strain ubp6, hits give low values 0.988 | locus YGL078C, strain dbp3, hits give low values 0.992 | locus YGL086W, strain mad1, hits give low values 1.03 | locus YGL167C, strain pmr1, hits give low values 0.99 | locus YGL173C, strain kem1, hits give low values 0.979 | locus YGL227W, strain vid30, hits give low values 0.979 | locus YGL240W, strain doc1, hits give low values 0.976 | locus YGL248W, strain PDE1, hits give low values 1 | locus YGL253W, strain hxk2, hits give low values 0.985 | locus YGR078C, strain PAC10, hits give low values 0.98 | locus YGR135W, strain pre9, hits give low values 0.989 | locus YGR229C, strain SMI1, hits give low values 1 | locus YGR252W, strain gcn5, hits give low values 1.18 | locus YHR013C, strain ard1, hits give low values 0.982 | locus YHR027C, strain rpn1, hits give low values 0.988 | locus YHR030C, strain SLT2, hits give low values 0.997 and 0.954 | locus YHR079C, strain IRE1 (second series), hits give low values 0.989 | locus YHR079C, strain IRE1, hits give low values 0.962 | locus YHR094C, strain hxt1, hits give low values 0.982 | locus YHR129C, strain ARP1, hits give low values 0.987 | locus YHR142W, strain chs7, hits give low values 0.995 | locus YHR200W, strain rpn10, hits give low values 0.986 | locus YIL066C, strain RNR3, hits give low values 1 | locus YIL073C, strain SPO22, hits give low values 0.95 | locus YIL125W, strain kgd1, hits give low values 0.987 | locus YIR030C, strain dcg1, hits give low values 0.991 | locus YJL092W, strain hpr5, hits give low values 0.985 | locus YJL095W, strain BCK1 (second series), hits give low values 0.998 | locus YJL095W, strain BCK1, hits give low values 0.952 and 0.984 | locus YJL115W, strain asf1, hits give low values 0.991 | locus YJL129C, strain trk1, hits give low values 1 | locus YJL134W, strain LCB3, hits give low values 0.997 | locus YJL154C, strain vps35, hits give low values 0.993 | locus YJL164C, strain tpk1, hits give low values 0.984 | locus YJL166W, strain qcr8, hits give low values 0.994 | locus YJL168C, strain set2, hits give low values 0.996 | locus YJL187C, strain SWE1 (second series), hits give low values 0.988 | locus YJL187C, strain SWE1, hits give low values 0.989 | locus YJR043C, strain POL32, hits give low values 0.987 | locus YJR066W, strain TOR1, hits give low values 0.922
